# “And” between values parts separate entries of the source, which are not always exact repeats. Equal values may be shown once. Results filed as inconclusive are left out. The source made the active and inactive calls. The calls were made as follows: active = hit-call score of the fitted dose curve at least 0.9, where 1 is the maximum; inconclusive = response in the unintended direction; inactive = score below 0.9.
# Legend:
# [1] = target: mouse Cholecystokinin, CCK2 Receptor (CCKB), Cckbr (gene 12426) (UniProt P56481); assay: NVS_GPCR_mCKKBCentral: NovaScreen (NVS) G Protein-Coupled Receptor Assay for mouse Cholecystokinin, CCK2 Receptor (CCKB) (AID 2283293)
# Outline: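 Radioligand displacement binding on mouse forebrain membranes, 2 h exposure, filter-based scintillation counting. Primary screen in duplicate at 25 uM; actives (e.g. ≥30% inhibition) retested in concentration-response up to 50 uM; loss of binding signal relative to DMSO.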
# [2] = target: human Opioid Receptor Mu (Opiate Mu), OPRM1 (gene 4988) (UniProt P35372); assay: NVS_GPCR_hOpiate_mu: NovaScreen (NVS) G Protein-Coupled Receptor Assay for human Opioid Receptor Mu (Opiate Mu) (AID 2283290);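 also: hits lower bound tracer signal versus DMSO meaning displacement of the ligand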
# Outline: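 Radioligand displacement binding on membranes from CHO cells expressing the receptor, 2.5 h after dosing, filter-based scintillation counting; loss of signal vs DMSO baseline. Screened in duplicate at 25 uM, actives then run in concentration series.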
# [3] = target: guinea pig Serotonin, 5-Hydroxytryptamine Receptor 4 (5HT4), HTR4 (gene 100135548) (UniProt O70528); assay: NVS_GPCR_g5HT4: NovaScreen (NVS) G Protein-Coupled Receptor Assay for guinea pig Serotonin, 5-Hydroxytryptamine Receptor 4 (5HT4) (AID 2283294)
# Outline: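 Guinea pig striatal membranes; radioligand competitive displacement, filtration and scintillation counting after 1 h. Primary screen in duplicate at 25 uM; actives then tested in concentration series; loss of binding signal fitted relative to DMSO.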
# [4] = target: rat Serotonin, 5-Hydroxytryptamine Receptor (5HT), Non-Selective Binding, Htr1a (gene 24473) (UniProt P19327); assay: NVS_GPCR_r5HT_NonSelective: NovaScreen (NVS) G Protein-Coupled Receptor Assay for rat Serotonin, 5-Hydroxytryptamine Receptor (5HT), Non-Selective Binding (AID 2283295)
# Outline: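 Radioligand displacement on rat cortical membranes, 1 h incubation, filter-based scintillation counting. Primary duplicates at 25 uM, actives retested in concentration series; loss of signal fitted against DMSO as baseline.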
# [5] = target: rat Adrenergic Receptor, Beta (Adrb), Non-selective Binding, Adrb1 (gene 24925) (UniProt P18090); assay: NVS_GPCR_rAdrb_NonSelective: NovaScreen (NVS) G Protein-Coupled Receptor Assay for rat Adrenergic Receptor, Beta (Adrb), Non-selective Binding (AID 2283298)
# Description: NVS_GPCR_rAdrb_NonSelective is a biochemical, single-readout assay that uses extracted gene-proteins from Rat cortical membranes in a tissue-based cell-free assay. Measurements were taken 1 hour after chemical dosing in a 48-well plate.NVS_GPCR_rAdrb_NonSelective is one of one assay component(s) measured or calculated from the NVS_GPCR_rAdrb_NonSelective assay. It is designed to make measurements of radioligand binding, a form of binding reporter, as detected with scintillation counting signals by Filter-based radiodetection technology.Data from the assay component NVS_GPCR_rAdrb_NonSelective was analyzed into 1 assay endpoint. This assay endpoint, NVS_GPCR_rAdrb_NonSelective, was analyzed in the positive analysis fitting direction relative to DMSO as the negative control and baseline of activity. Using a type of binding reporter, loss-of-signal activity can be used to understand changes in the binding as they relate to the gene Adrb1. Furthermore, this assay endpoint can be referred to as a primary readout, because the performed assay has only produced 1 assay endpoint. To generalize the intended target to other relatable targets, this assay endpoint is annotated to the gpcr intended target family, where the subfamily is rhodopsin-like receptor.
# Binding assays used specific radioligands (tritiated, iodinated) with non-radioactive competitive displacement ligands in agonist or antagonist protocols (as indicated) and various reference compounds and inhibitors to titrate specific binding to receptors and transporters. Most enzyme assays (CYPs, kinases, phosphatases, proteases, HDACs) used recombinant protein and specific substrates (fluorescence mostly, some colorimetric and radioactive) and inhibitors, followed by a biochemical separation of substrate and product. All assays for the biochemical HTS were initially run in duplicate at a single concentration (10 uM for CYP450 assays and 25 uM for all others). Assay-chemical combinations meeting a pre-defined threshold (e.g., 30% inhibition and other criteria defined below) were then run in singleton concentration-response format with maximum concentration of 20 uM for CYPs and 50 uM for all others. Each assay was run with positive and negative controls, and concurrent controls on every plate. The follow-up (secondary) screen tested active chemical-pairs in concentration series, as well as a few additional assays not tested in the primary screen, some selected negative inactives, and several cases re-run in the concentration series for confirmatory purposes.
# [6] = target: guinea pig Bradykinin Receptor B2 (BK2), BDKRB2 (gene 100135486) (UniProt O70526); assay: NVS_GPCR_gBK2: NovaScreen (NVS) G Protein-Coupled Receptor Assay for guinea pig Bradykinin Receptor B2 (BK2) (AID 2283292)
# Outline: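 Radioligand displacement on guinea pig ileum membranes for 1 h, read by filter-based scintillation counting; loss of signal relative to DMSO. Compounds were screened in duplicate at 25 uM, and those passing the threshold were retested in concentration-response up to 50 uM.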
# [7] = target: rat Adrenergic, Alpha 1A Receptor (Adra1A), Adra1a (gene 29412) (UniProt P43140); assay: NVS_GPCR_rAdra1A: NovaScreen (NVS) G Protein-Coupled Receptor Assay for rat Adrenergic, Alpha 1A Receptor (Adra1A) (AID 2283296)
# Outline: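 Rat cortical membranes pretreated with chlorethyl clonidine; competitive radioligand displacement, 1 h. Filter-based scintillation counting. Primary screen in duplicate at 25 uM, actives followed in concentration series.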
# [8] = tested on: rat Adrenergic, Alpha 1B Receptor (Adra1B), gene 24173; assay: NVS_GPCR_rAdra1B: NovaScreen (NVS) G Protein-Coupled Receptor Assay for rat Adrenergic, Alpha 1B Receptor (Adra1B) (AID 2283297)
# Outline: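 Rat liver membranes, radioligand displacement with filter-based scintillation detection, 1 h incubation. Primary screen in duplicate at 25 uM; actives retested in concentration series; activity relative to DMSO.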
# [9] = target: rat Histamine Receptor (H3), Hrh3 (gene 85268) (UniProt Q9QYN8); assay: NVS_GPCR_rH3: NovaScreen (NVS) G Protein-Coupled Receptor Assay for rat Histamine Receptor (H3) (AID 2283303)
# Outline: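 Rat forebrain membranes incubated 1 h with compound; radioligand displacement measured by filter-based scintillation counting. Single-concentration duplicates at 25 µM, then concentration-response up to 50 µM, relative to DMSO.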
# [10] = target: rat Gamma-Aminobutyric Acid Type B Receptor (GABBR), Gabbr1 (gene 81657) (UniProt Q9Z0U4); assay: NVS_GPCR_rGABBR: NovaScreen (NVS) G Protein-Coupled Receptor Assay for rat Gamma-Aminobutyric Acid Type B Receptor (GABBR) (AID 2283301)
# Outline: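 Radioligand displacement on rat cortical membranes, 1 h, filter-based scintillation counting. Primary screen at 25 uM in duplicate; compounds passing threshold re-tested in concentration-response up to 50 uM; loss of binding fitted against DMSO.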
# Chain of rat Gamma-Aminobutyric Acid Type B Receptor (GABBR), Gabbr1 (gene 81657) (Q9Z0U4 whole entry, looked up): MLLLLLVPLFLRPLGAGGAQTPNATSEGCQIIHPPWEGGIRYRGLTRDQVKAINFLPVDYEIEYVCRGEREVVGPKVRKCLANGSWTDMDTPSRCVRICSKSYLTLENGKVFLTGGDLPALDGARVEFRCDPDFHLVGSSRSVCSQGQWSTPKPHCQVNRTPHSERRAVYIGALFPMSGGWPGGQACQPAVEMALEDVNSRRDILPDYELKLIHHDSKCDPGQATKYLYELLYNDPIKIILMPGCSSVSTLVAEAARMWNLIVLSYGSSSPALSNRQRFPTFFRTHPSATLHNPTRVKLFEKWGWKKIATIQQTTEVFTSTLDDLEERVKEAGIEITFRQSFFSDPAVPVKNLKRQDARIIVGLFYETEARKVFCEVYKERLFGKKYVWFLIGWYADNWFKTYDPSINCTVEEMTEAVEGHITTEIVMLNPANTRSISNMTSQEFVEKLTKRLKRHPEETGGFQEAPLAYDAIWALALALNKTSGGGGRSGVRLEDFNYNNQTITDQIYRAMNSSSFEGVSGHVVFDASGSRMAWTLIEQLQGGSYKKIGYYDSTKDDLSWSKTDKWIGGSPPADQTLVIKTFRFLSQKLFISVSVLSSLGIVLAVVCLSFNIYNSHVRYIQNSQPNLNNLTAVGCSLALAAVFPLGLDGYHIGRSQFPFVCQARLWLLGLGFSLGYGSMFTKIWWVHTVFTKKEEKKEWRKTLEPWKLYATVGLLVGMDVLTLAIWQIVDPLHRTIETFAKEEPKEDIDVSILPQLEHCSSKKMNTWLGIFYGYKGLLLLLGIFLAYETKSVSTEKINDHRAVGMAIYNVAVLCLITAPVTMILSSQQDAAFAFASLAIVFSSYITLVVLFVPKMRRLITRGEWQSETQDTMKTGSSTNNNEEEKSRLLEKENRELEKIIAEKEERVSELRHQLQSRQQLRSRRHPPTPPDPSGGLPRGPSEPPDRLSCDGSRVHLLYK
# Chain of mouse Cholecystokinin, CCK2 Receptor (CCKB), Cckbr (gene 12426) (P56481 whole entry, looked up): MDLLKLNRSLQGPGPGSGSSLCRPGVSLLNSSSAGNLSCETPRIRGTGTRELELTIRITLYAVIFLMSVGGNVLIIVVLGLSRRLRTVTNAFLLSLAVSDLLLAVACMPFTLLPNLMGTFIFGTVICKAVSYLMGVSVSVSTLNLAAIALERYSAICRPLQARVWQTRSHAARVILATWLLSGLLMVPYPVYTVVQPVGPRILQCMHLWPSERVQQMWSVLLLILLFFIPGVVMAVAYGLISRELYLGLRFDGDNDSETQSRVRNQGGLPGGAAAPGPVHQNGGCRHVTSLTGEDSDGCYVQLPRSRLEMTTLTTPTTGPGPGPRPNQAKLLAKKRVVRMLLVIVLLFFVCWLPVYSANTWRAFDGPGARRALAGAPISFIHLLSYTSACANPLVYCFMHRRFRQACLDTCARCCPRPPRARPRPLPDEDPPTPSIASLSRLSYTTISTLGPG
# Chain of human Opioid Receptor Mu (Opiate Mu), OPRM1 (gene 4988) (P35372 whole entry, looked up): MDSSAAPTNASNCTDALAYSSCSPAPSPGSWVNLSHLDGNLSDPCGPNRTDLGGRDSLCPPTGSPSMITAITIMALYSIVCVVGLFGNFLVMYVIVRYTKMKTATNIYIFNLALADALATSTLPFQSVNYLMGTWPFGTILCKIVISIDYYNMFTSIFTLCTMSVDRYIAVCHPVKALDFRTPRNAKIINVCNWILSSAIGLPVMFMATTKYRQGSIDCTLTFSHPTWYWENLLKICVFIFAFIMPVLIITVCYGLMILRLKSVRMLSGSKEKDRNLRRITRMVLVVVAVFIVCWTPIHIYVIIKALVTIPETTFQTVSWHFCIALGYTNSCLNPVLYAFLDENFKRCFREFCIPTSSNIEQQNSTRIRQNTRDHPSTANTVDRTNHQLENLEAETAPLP
# Chain of rat Histamine Receptor (H3), Hrh3 (gene 85268) (Q9QYN8 whole entry, looked up): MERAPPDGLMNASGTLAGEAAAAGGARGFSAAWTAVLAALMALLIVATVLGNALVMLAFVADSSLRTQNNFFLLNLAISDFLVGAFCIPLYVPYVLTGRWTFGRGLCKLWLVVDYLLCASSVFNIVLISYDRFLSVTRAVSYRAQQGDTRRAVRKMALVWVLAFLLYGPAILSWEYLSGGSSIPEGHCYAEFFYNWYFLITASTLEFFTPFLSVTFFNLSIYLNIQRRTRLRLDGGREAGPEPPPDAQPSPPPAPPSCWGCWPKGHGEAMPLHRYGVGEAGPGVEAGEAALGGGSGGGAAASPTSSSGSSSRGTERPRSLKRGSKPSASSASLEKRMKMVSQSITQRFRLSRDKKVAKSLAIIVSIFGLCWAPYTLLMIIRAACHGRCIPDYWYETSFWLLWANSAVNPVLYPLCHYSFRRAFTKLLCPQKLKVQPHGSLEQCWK
# Chain of rat Adrenergic, Alpha 1A Receptor (Adra1A), Adra1a (gene 29412) (P43140 whole entry, looked up): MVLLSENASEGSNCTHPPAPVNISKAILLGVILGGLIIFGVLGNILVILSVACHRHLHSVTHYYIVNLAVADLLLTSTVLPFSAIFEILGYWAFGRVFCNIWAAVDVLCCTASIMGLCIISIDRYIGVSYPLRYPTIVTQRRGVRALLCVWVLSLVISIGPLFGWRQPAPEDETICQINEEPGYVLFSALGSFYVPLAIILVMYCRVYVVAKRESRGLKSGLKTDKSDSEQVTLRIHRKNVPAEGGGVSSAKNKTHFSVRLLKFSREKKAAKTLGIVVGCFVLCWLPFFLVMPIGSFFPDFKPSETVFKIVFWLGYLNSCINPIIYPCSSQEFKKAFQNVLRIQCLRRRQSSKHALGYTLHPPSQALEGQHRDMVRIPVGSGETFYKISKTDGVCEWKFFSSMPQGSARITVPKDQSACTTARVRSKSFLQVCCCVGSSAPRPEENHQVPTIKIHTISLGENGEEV
# Chain of rat Serotonin, 5-Hydroxytryptamine Receptor (5HT), Non-Selective Binding, Htr1a (gene 24473) (P19327 whole entry, looked up): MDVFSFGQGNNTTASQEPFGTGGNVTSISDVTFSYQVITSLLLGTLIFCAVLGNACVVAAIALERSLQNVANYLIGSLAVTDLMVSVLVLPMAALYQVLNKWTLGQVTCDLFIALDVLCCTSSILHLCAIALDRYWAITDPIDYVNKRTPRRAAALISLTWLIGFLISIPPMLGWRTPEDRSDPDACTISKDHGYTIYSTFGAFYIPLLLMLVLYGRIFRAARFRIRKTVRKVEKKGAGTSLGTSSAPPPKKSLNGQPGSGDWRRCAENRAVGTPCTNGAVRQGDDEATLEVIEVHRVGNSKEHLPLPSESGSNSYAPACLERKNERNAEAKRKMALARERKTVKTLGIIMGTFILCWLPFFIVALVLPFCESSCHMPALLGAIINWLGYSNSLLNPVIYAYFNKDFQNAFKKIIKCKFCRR
# Chain of rat Adrenergic Receptor, Beta (Adrb), Non-selective Binding, Adrb1 (gene 24925) (P18090 whole entry, looked up): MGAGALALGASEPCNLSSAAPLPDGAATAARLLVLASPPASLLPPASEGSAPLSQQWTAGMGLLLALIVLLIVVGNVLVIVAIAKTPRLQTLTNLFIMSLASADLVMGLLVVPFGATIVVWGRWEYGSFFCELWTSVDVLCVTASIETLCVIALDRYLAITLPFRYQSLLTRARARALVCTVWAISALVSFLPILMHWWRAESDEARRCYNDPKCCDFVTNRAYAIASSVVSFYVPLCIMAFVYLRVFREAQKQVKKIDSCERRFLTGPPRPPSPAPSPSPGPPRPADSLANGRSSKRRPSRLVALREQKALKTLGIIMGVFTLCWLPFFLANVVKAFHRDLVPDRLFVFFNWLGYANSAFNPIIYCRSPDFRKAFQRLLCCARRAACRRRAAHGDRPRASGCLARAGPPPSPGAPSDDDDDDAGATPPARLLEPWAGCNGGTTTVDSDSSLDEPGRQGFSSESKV
# Chain of guinea pig Bradykinin Receptor B2 (BK2), BDKRB2 (gene 100135486) (O70526 whole entry, looked up): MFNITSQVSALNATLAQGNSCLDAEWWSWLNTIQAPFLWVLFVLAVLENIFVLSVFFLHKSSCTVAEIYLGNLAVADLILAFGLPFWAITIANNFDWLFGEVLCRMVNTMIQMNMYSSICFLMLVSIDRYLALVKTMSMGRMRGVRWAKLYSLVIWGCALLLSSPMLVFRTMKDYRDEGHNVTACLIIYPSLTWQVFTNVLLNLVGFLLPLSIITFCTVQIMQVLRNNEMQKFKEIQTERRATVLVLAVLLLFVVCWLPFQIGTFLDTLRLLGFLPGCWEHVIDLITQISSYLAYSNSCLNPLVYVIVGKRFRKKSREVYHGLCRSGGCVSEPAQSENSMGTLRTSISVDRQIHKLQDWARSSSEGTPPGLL
# Chain of guinea pig Serotonin, 5-Hydroxytryptamine Receptor 4 (5HT4), HTR4 (gene 100135548) (O70528 whole entry, looked up): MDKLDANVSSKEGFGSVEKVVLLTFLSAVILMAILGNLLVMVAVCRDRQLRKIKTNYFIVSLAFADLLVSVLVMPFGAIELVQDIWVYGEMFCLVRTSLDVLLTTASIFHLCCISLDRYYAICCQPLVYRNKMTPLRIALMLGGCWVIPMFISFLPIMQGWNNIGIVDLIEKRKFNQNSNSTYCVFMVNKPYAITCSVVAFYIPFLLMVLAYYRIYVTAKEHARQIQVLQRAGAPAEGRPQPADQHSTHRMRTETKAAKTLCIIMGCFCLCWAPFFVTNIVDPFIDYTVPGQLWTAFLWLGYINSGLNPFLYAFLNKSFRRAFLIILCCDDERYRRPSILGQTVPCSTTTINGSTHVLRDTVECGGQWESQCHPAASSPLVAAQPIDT
structure (smiles),measurement,setting,value
CCCC(=O)OCCC(C)C,outcome,[1],inactive
CCN(Cc1cccnc1)C(=O)c1cccc(Cl)c1[C@]1(C)C(=O)N(Cc2ccc(OC)cc2OC)c2ccc(Cl)cc21,AC50,[2],1.48 µM (active)
same,AC50,[3],15 µM (active)
same,AC50,[4],17.4 µM (active)
CN(C[C@@H](CC[N+]12CCC(C3CCCCC3)(CC1)CC2)c1ccc(Cl)c(Cl)c1)C(=O)c1cc(C(F)(F)F)cc(C(F)(F)F)c1,AC50,[2],2.11 µM (active)
same,AC50,[3],8.02 µM (active)
CC[C@H](NC(=O)c1cc(F)ccc1NS(=O)(=O)c1cccc2cccnc12)c1ccccc1,outcome,[2],inactive
same,outcome,[5],inactive
CCOC(=O)O[C@H](C)OC(=O)c1ccc2c(c1)cc(C(=O)NC1CCN(C(C)C)CC1)n2Cc1cc(-c2ccc(Cl)s2)on1,AC50,[2],2.94 µM (active)
same,AC50,[3],23.6 µM (active)
same,AC50,[4],11.1 µM (active)
CCCCCCCCCCCC[N+](C)(C)C,outcome,[2],inactive
same,AC50,[3],17.9 µM (active)
COc1cc(C(=O)NC2CCN(C)CC2)ccc1Nc1ncc2c(n1)N(C1CCCC1)CC(F)(F)C(=O)N2C,AC50,[2],17.4 µM (active)
same,AC50,[6],2.81 µM (active)
same,AC50,[3],8.4 µM (active)
same,outcome,[4],inactive
same,AC50,[7],7.27 µM (active)
same,AC50,[8],15.5 µM (active)
same,AC50,[9],3.19 µM (active)
Clc1cc(Cl)c2c(c1)N=C1CCCCCN1C2,AC50,[3],5.45 µM (active)
same,AC50,[7],3.54 µM (active)
same,AC50,[8],5.42 µM (active)
CCCCOC(=O)c1ccc(O)cc1,outcome,[8],inactive
COc1cccc([C@H](O)C2CCN(CCc3ccc(F)cc3)CC2)c1OC,AC50,[2],12.6 µM (active)
same,AC50,[3],25 µM (active)
same,AC50,[4],5.58 µM (active)
same,AC50,[8],0.26 µM (active)
same,outcome,[10],inactive
CC/C(=C(/CC)c1ccc(O)cc1)c1ccc(O)cc1,AC50,[2],5.64 µM (active) and 4.96 µM (active) and 10.7 µM (active)
same,AC50,[1],37.9 µM (active)
same,AC50,[3],39.4 µM (active)
same,outcome,[10],inactive
CCCCCCCCOC(=O)c1cc(O)c(O)c(O)c1,AC50,[2],18 µM (active)
CN(C)c1ccc(C(=C2C=CC(=[N+](C)C)C=C2)c2ccc(N(C)C)cc2)cc1,AC50,[2],2.5 µM (active)
same,AC50,[6],12.3 µM (active)
same,AC50,[1],10.3 µM (active)
same,AC50,[3],7.22 µM (active)
same,AC50,[4],25 µM (active)
same,AC50,[7],20.9 µM (active)
same,AC50,[5],17.3 µM (active)
same,AC50,[9],23 µM (active)
NCc1cccc(C2CCN(C(=O)c3ccc(C#Cc4ccccc4F)o3)CC2)c1,AC50,[2],2.56 µM (active)
same,AC50,[3],17.6 µM (active)
same,AC50,[4],14.8 µM (active)
same,outcome,[7],inactive
same,AC50,[8],25 µM (active)
Cc1occc1C(=O)Nc1ccc(C(=O)N2CCC(F)(F)/C(=C\C(=O)N3CCC(N4CCCCC4)CC3)c3ccccc32)cc1,AC50,[3],0.579 µM (active)
same,outcome,[4],inactive
same,AC50,[8],3.24 µM (active)
same,AC50,[9],4.22 µM (active)
O=C(O)c1ccccc1-n1cc(C(=O)O)c(=O)c2cc(Nc3c(F)cc(F)cc3Cl)c(Cl)cc21,outcome,[1],inactive
C[C@]12CC[C@@H]3c4ccc(O)cc4CC[C@H]3[C@@H]1CCC2=O,outcome,[3],inactive
Cc1ncc(CO)c(CO)c1O,outcome,[10],inactive
c1ccc(C[n+]2cccc3ccccc32)cc1,AC50,[7],11 µM (active)
same,outcome,[9],inactive
O=C(O)Cc1cc(I)c(Oc2ccc(O)c(I)c2)c(I)c1,outcome,[10],inactive
Clc1ccccc1C(c1ccccc1)(c1ccccc1)n1ccnc1,outcome,[2],inactive
CCN(CC)C(=O)c1cc(S(=O)(=O)Cc2ccccc2)c(N2CCC(c3ccccc3)CC2)cc1N(CC)CCN(C)C,AC50,[2],10.3 µM (active)
same,AC50,[4],11.3 µM (active)
same,AC50,[7],17.8 µM (active)
same,AC50,[8],6.1 µM (active)
CN(C)C(=O)C1(N2CCCCC2)CCN(CC[C@@]2(c3ccc(Cl)c(Cl)c3)CN(C(=O)c3ccccc3)CCO2)CC1,AC50,[2],1.41 µM (active)
same,AC50,[6],14 µM (active)
same,AC50,[3],23.6 µM (active)
same,AC50,[4],1.71 µM (active)
same,AC50,[7],10.1 µM (active)
same,AC50,[8],5.65 µM (active)
same,AC50,[5],6.63 µM (active)
O=c1[nH]sc2ccccc12,outcome,[2],inactive
same,AC50,[3],33.7 µM (active)
Cc1cc2c(cc1C(F)(F)F)N(C(=O)Nc1ccc(Oc3cccnc3C)nc1)CC2,outcome,[2],inactive
same,AC50,[3],5.92 µM (active)
same,AC50,[4],0.43 µM (active)
COc1ccc2cc(S(=O)(=O)N[C@H](CC(=O)N[C@H](Cc3ccc(CN4[C@H](C)CCC[C@@H]4C)cc3)C(=O)N(C)C(C)C)c3ccc4c(c3)OCO4)ccc2c1,AC50,[2],8.69 µM (active)
same,AC50,[6],13.8 µM (active)
same,AC50,[3],16.8 µM (active)
same,outcome,[4],inactive
same,outcome,[7],inactive
same,AC50,[8],23.9 µM (active)
CCCCCCCCN(C)CCCCCCCC,outcome,[5],inactive
O=C1c2ccccc2C(=O)N1CCc1noc(-c2ccc(CN3CCCCCC3)s2)n1,AC50,[3],4 µM (active)
same,outcome,[4],inactive
same,AC50,[7],5.59 µM (active)
same,AC50,[9],16.8 µM (active)
